Reference: ChEMBL document CHEMBL3988442, “University of Dundee, Small-Polar-MMV Screening Library” (2021)

Target: AMP-activated protein kinase, AMPK (Homo sapiens) (UniProt P54646+O43741+P54619+Q9UGJ0+Q9Y478+Q13131+Q9UGI9)
Experiment: AMP-dependent Kinase enzyme assay. An in vitro enzyme assay that detects ADP turnover that is directly proportional to AMPK activity. This uses naive AMPK that is activated during the assay with MK-8722
Assay type: functional
Set-up: scale not given: direction of the effect not stated beside the values
Settings: 30 µM

| Compound | Percent Effect [%] |
| --- | --- |
| COc1ccc(Cl)cc1CN(CC(N)=O)C(C)C | -4.14 |
| c1ccc(CCN2CCC(OCC3CCCCO3)CC2)nc1 (stereo not given) | 11.2 |
| O=C(C1CNCCN1C(=O)CCOc1ccccc1)N1CCCC1 (stereo not given) | 8.73 |
| Cc1cc(C(=O)N2C[C@@H](CN(C)CCN(C)C)[C@@H](CO)C2)nc(C)n1 | -14.8 |
| O=C(OCC1CCCN1)c1cccc(NC(=O)c2ccco2)c1 (stereo not given) | -4.3 |
| CC(=O)N1CCC(c2ncc(C(=O)Nc3ccccc3)c(C)n2)CC1 | 25 |
| CCN(C)C(=O)c1cccc(S(=O)(=O)NCCc2nc(C)cc(=O)[nH]2)c1 | -5.87 |
| CN(c1ncc(S(N)(=O)=O)s1)C1CCc2ccccc21 (stereo not given) | 8.8 |
| CCOCCC(=O)NCC1CCCO1 (stereo not given) | 0.034 |
| O=C(Cc1cccnc1)N1CCCC(c2cc(C(F)(F)F)[nH]n2)C1 (stereo not given) | 2.17 |
| COC(=O)c1ccc(C(=O)NCc2ccco2)nc1 | -1.39 |
| COc1cc(-c2cccc3c2OC(CN)C3)ccc1O (stereo not given) | 59.7 |
| CN(Cc1ccccc1)c1cnn(CC2COCCO2)c(=O)c1 (stereo not given) | 10.8 |
| Cc1ccccc1-n1cc(CN(C)C[C@@H]2CCCN3CCCC[C@H]23)cn1 | -2.73 |
| CN(Cc1ncnn1C1Cc2ccccc2C1)C1CCS(=O)(=O)C1 (stereo not given) | 1.61 |
| CCc1nn(C)c(Cl)c1CN(CC)Cc1cnn(CC)c1 | 1.72 |
| CCCc1cc(C(=O)NC(COC)c2ccnn2C)no1 (stereo not given) | -16.8 |
| CCc1ncc2c(n1)CN(Cc1nc(-c3ccco3)oc1C)CC2 | -22.8 |
| CO[C@@H]1c2ccccc2C2(CCN(C(=O)CNS(C)(=O)=O)CC2)[C@H]1O | 19.3 |
| CCOC(=O)C(C)Nc1ccc(CCN2CCOCC2)cc1 (stereo not given) | -1.34 |
